Usually AC50 stands for the midpoint of the concentration-response curve, whichever way the signal moves.

Results filed as inconclusive are left out. Active and inactive are the calls of the source. The calls were made as follows, unless noted: active = hit-call score of the fitted dose curve at least 0.9, where 1 is the maximum; inactive = score below 0.9.

The nature of assay [1]: CCTE_Shafer_MEA_dev_firing_rate_mean: CCTE's Neural Network Formation Assay for Mean Firing Rate, Shafer Lab (AID 2284031).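 Also: curve fitted for loss of firing so AC50 reflects decreased mean firing rate.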 The essentials: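 Extracellular spike frequency, AUC over DIV 5–12 recordings, in rat cortical neuron MEA cultures dosed from plating; loss direction vs DMSO.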
The nature of assay [2]: CCTE_Shafer_MEA_dev_per_burst_spike_percent: CCTE's Neural Network Formation Assay for Percent of Spikes in a Burst, Shafer Lab (AID 2284032).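 Also: fitted as a decrease in burst spike percentage below DMSO baseline.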 The essentials: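 Value is trapezoidal AUC over recordings on days 5, 7, 9 and 12 of the well-mean fraction of spikes falling in single-electrode bursts; rat cortical cultures exposed continuously from plating, treatment renewed DIV 5 and 9, fitted downward against DMSO.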

Assay [3] can be described thus: CCTE_Shafer_MEA_dev_active_electrodes_number: CCTE's Neural Network Formation Assay for Number of Active Electrodes, Shafer Lab (AID 2284040; active = hit-call score of the fitted dose curve at least 0.9, where 1 is the maximum;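 also: potency for loss of active electrodes versus DMSO so lower counts are hits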). The essentials: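 Developing rat cortical networks on MEAs, exposed DIV 0–12. Value is the AUC of active-electrode counts (≥5 spikes/min) from days 5, 7, 9, 12, relative to DMSO.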
Assay [4] is described as follows: CCTE_Shafer_MEA_dev_burst_rate: CCTE's Neural Network Formation Assay for Burst Rate, Shafer Lab (AID 2284042).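 Also: potency for loss of burst rate below DMSO control.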 In short, it runs like this: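 Exposure ran continuously over 12 days of network development in rat cortical cultures, with compound refreshed during full media changes on DIV 5 and 9. Single-electrode bursts per recording time, well-mean over active electrodes, trapezoidal AUC across days 5–12, fitted downward relative to DMSO.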

Assay [5] in a line: CCTE_Shafer_MEA_dev_bursting_electrodes_number: CCTE's Neural Network Formation Assay for Number of Bursting Electrodes, Shafer Lab (AID 2284043; active = hit-call score of the fitted dose curve at least 0.9, where 1 is the maximum;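 also: potency is for loss of bursting electrodes relative to DMSO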). In short, it runs like this: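 Counted: electrodes with burst rate ≥1 per 2 min in each well. Cells: primary rat cortex, 1.5 x 10^5/well, on 16-electrode MEA wells. Exposure: DIV 0–12, compound renewed DIV 5 and 9. Recording days 5, 7, 9, 12; AUC vs DMSO baseline.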

Assay [6] is described as follows: CCTE_Shafer_MEA_dev_per_burst_interspike_interval: CCTE's Neural Network Formation Assay for Burst Interspike Interval, Shafer Lab (AID 2284044).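 Also: potency for a decrease of within-burst interspike interval below DMSO level.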 In short, it runs like this: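 Spontaneous activity of maturing rat cortical networks is recorded on DIV 5, 7, 9 and 12 under chronic compound exposure beginning at plating. Endpoint: burst interspike interval well-mean, collapsed into trapezoidal AUC and fitted in the negative direction relative to DMSO.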

Assay [7] concerns the target Estrogen receptor (Homo sapiens) (UniProt P03372). The experiment in a line: CCTE_Deisenroth_AIME_384WELL_LUC_Active: CCTE's 384-well Estrogen Receptor Transactivation Assay with AIME metabolic competence (ERTA luciferase; metabolism positive), Deisenroth Lab (AID 2284030; active = hit-call score of the fitted dose curve at least 0.9, where 1 is the maximum). The essentials:
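Estrogenic luciferase signal in VM7Luc4E2 cells is measured at 24 hour, after chemicals have been preconditioned 2 hours with PB/BNF-induced rat hepatic S9 in alginate. Gain of signal is fitted relative to 17beta-estradiol, across 0.002 - 200 uM.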

For assay [8] the target is unchanged. The experiment in a line: CCTE_Deisenroth_AIME_384WELL_LUC_Inactive: CCTE's 384-well Estrogen Receptor Transactivation Assay without AIME metabolic competence (ERTA luciferase; metabolism negative), Deisenroth Lab (AID 2284038; active = hit-call score of the fitted dose curve at least 0.9, where 1 is the maximum;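 also: VM7Luc4E2 breast cells given medium preincubated 2 h with S9-free microspheres; hits raise estrogen receptor luciferase signal so potencies reflect agonists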). In short, it runs like this: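 Metabolism-negative mode: AIME lids stamped in alginate-water, no hepatic S9. 2 h chemical incubation → medium onto VM7Luc4E2 ERTA, 24 h. Readout luciferase luminescence; gain-of-signal fit vs 17beta-estradiol. Conc. 0.002 - 200 uM.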

For assay [9] the target is unchanged. The assay can be described thus: CCTE_Deisenroth_AIME_384WELL_LUC_Shift: CCTE's 384-well Estrogen Receptor Transactivation Assay with AIME metabolic competence data shift (ERTA luciferase; difference in metabolism positive and negative), Deisenroth Lab (AID 2284041).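 Also: shift is response with S9 minus without S9 so positive means metabolism raised ER signal.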 The essentials:
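Here, parent compounds undergo 2 h phase I metabolism by PB/BNF-induced rat S9 before 24 h transactivation in VM7Luc4E2 cells; the curve models S9-positive minus S9-negative response over a 10-point series.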

A short description of assay [10]: CCTE_Shafer_MEA_acute_burst_duration_mean: CCTE's Neural Acute Assay for Mean Burst Duration, Shafer Lab (AID 2284014).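 Also: hits are decreases in mean burst duration relative to DMSO controls.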 In short, it runs like this: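 Acute exposure of mature rat cortical networks (DIV 13 or 15) grown on microelectrode arrays to 0.03-40 uM compound. Mean burst duration compared with the 40-min pre-dose baseline over a 40-min post-dose recording at 37 C.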

Assay [11] can be described thus: CCTE_Shafer_MEA_acute_per_burst_spike_number_mean: CCTE's Neural Acute Assay for Average Number of Spikes Per Burst, Shafer Lab (AID 2284015).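 Also: hits are decreases in mean spikes per burst versus baseline.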 The essentials:
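Percent change in mean spikes per single-electrode burst is compared between a 40 min baseline and a 40 min recording with compound (0.03-40 uM). Cultures were rat cortical neurons on MEA plates at DIV 13 or 15, recorded at 37 C, with DMSO as the negative control.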

The nature of assay [12]: CCTE_Shafer_MEA_acute_interburst_interval_mean: CCTE's Neural Acute Assay for Mean Interburst Interval, Shafer Lab (AID 2284016).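 Also: percent change of mean interburst interval versus each well's own pre-dose baseline; curves fitted for decrease in interburst interval relative to DMSO.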 In short, it runs like this: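 Percent change in mean single-electrode interburst interval was calculated per well from 40 min recordings before and after compound (0.03-40 uM). Recordings were made at 37 C on rat cortical cultures at DIV 13 or 15, with spikes detected at 8x rms threshold.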

A short description of assay [13]: CCTE_Shafer_MEA_acute_burst_percentage_mean: CCTE's Neural Acute Assay for Percentage of Spikes in a Burst, Shafer Lab (AID 2284017).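 As to AC50: curve fitted for loss of signal so potency reflects decreased burst percentage.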 In short, it runs like this: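 Well-level mean burst percentage from a 40-min recording after compound (0.03-40 uM) expressed as percent change from a 40-min baseline at 37C. Cultures: primary rat cortical neurons on MEA, dosed on DIV 13 or 15; fitted downward relative to DMSO.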

Assay [14] in a line: CCTE_Shafer_MEA_acute_burst_percentage_std: CCTE's Neural Acute Assay for Standard Deviation of Burst Percentage, Shafer Lab (AID 2284018).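 Also: fitted in the negative direction so actives lower burst percentage SD.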 In short, it runs like this:
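Primary rat cortical neurons on 16-electrode MEA wells were recorded 40 min at baseline (DIV 13 or 15), then 40 min after compound (0.03-40 uM), at 37 C. Well value is SD across electrodes of spikes-in-bursts/total spikes; endpoint is percent change, DMSO-referenced.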

Assay [15] is described as follows: CCTE_Shafer_MEA_acute_per_network_burst_spike_number_mean: CCTE's Neural Acute Assay for Average Number of Spikes in a Network Burst, Shafer Lab (AID 2284019).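 As to AC50: curve fitted for loss of signal so actives reduce spikes per network burst.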 The essentials: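 Acute exposure of rat primary cortical networks (DIV 13/15) on MEAs; adaptive spike detection at 8x rms noise, 37 C. Percent change in spikes per network burst after 40 min with compound (0.03-40 uM), negative direction vs DMSO.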

Assay [16] is described as follows: CCTE_Shafer_MEA_acute_per_network_burst_spike_number_std: CCTE's Neural Acute Assay for Standard Deviation of Number of Spikes in a Network Burst, Shafer Lab (AID 2284020).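 Also: fitted for decrease in spike-number SD versus DMSO so actives lower it.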 In short, it runs like this: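 Acute MEA exposure, rat cortical neurons, 0.03-40 uM. Per-well % change versus own baseline; DMSO as negative control.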
Assay [17] can be described thus: CCTE_Shafer_MEA_acute_per_network_burst_electrodes_number_mean: CCTE's Neural Acute Assay for Mean Number of Electrodes in a Network Burst, Shafer Lab (AID 2284021).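 Also: curves fitted for decreases only so hits reduce electrodes per burst.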 The essentials: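 Percent change from baseline in average electrode count per network burst, rat cortical cultures on 48-well MEAs; 40-min recordings each side of exposure, DIV 13 or 15; threshold 8x rms noise; DMSO as negative control.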

The nature of assay [18]: CCTE_Shafer_MEA_acute_network_burst_percentage: CCTE's Neural Acute Assay for Percentage of Network Bursts, Shafer Lab (AID 2284022).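 Also: curves fitted for loss so actives lower network burst percentage.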 The essentials: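 On DIV 13 or 15, at least three wells of rat cortical neurons per compound are dosed at 0.03-40 uM. Spontaneous firing is detected at 8x rms noise for 40 min before and after dosing at 37 C. The percent change in network-burst spike share is reported.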

A short description of assay [19]: CCTE_Shafer_MEA_acute_cross_correlation_HWHM: CCTE's Neural Acute Assay for Cross Correlation at Half Width at Half Maximum, Shafer Lab (AID 2284026).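 Also: percent change per well from pre-dose baseline in spike cross-correlogram half width; hits are a decrease in cross-correlogram half width relative to DMSO.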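 As to outcome: spontaneous network firing of rat primary cortical neurons on multiwell microelectrode arrays.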 The essentials: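 Percent change in cross-correlogram half width at half maximum, narrower meaning more synchrony, was derived per well from paired 40-min recordings before and during exposure to 0.03-40 uM compound in rat cortical cultures at 37 C.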

A short description of assay [20]: CCTE_Shafer_MEA_acute_synchrony_index: CCTE's Neural Acute Assay for Synchrony, Shafer Lab (AID 2284027).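 Also: network synchrony index of spontaneous spiking in primary rat cortical neurons on MEAs; fitted for loss of signal so actives lower synchrony relative to DMSO.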 The essentials:
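Acute exposure of rat primary cortical neurons (DIV 13 or 15) at 0.03-40 uM. Synchrony index, 40 min before vs after, as % change relative to DMSO control.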

Chain of Estrogen receptor (Homo sapiens) (P03372 whole entry, looked up): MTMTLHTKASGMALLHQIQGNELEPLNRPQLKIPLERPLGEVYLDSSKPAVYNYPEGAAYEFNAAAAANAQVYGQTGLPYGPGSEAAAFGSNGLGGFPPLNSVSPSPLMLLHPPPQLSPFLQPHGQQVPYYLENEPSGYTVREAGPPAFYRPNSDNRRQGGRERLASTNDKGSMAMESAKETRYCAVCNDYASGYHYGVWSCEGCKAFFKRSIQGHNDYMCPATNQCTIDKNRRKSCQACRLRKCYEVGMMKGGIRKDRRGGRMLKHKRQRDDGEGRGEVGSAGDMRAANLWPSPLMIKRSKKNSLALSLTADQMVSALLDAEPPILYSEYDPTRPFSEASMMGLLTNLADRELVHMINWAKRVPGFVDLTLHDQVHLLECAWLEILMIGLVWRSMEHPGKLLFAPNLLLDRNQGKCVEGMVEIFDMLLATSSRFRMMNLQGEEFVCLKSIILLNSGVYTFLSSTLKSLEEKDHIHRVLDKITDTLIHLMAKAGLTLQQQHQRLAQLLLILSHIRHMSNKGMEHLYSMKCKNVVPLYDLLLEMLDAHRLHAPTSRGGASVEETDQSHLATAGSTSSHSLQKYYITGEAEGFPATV

For `N#Cc1ccc(CC(=NNC(=O)Nc2ccc(OC(F)(F)F)cc2)c2cccc(C(F)(F)F)c2)cc1`, the AC50 in assay [1] was 363 nM (active); in [2], 301 nM (active); in assay [3], 692 nM (active); in assay [4], 240 nM (active); in assay [5], 297 nM (active); in assay [6] it was 301 nM (active).
As to `CCCCCCCCCC=O`, the molecule was classed as inactive in assay [7], in assay [8] and in assay [9].
Take `CC(C)(COC(=O)c1ccccc1)COC(=O)c1ccccc1`: the result in assay [10], in [11], in assay [12], in assay [13], in assay [14] and in assay [15] was inactive. Besides, the molecule was called inactive in assay [16], in assay [17], in assay [18], in assay [19] and in assay [20].
With `Nc1cc([N+](=O)[O-])ccc1O`, the result in assay [10], in assay [12], in assay [14] and in assay [17] was inactive. The AC50 in assay [11] is 25.1 µM (active); in [13], 23.7 µM (active); in [15] it was 40.3 nM (active); in assay [16], 226 nM (active); in [18] it was 15 µM (active); in [19] it was 24.4 µM (active). Further, the AC50 in [20] is 22.6 µM (active).
As for `NCCCN1CCOCC1`, the molecule was called inactive in [7], in [8] and in assay [9].
For the molecule `CC(=O)OCCC(C)CC(C)(C)C` (stereo not drawn), the molecule was called inactive in assay [10], in [11], in [12], in assay [13], in [14] and in assay [15]. The molecule was called inactive in assay [16], in [17], in assay [18], in assay [19] and in assay [20].
As to `NCCNCCN`, the call in assay [10], in assay [11], in assay [12], in assay [13], in [14] and in [15] was inactive. Besides, the molecule was called inactive in assay [16], in [17], in assay [18], in [19] and in assay [20].
On to `OC1OC[C@@H](O)[C@H](O)[C@H]1O` (stereo partly drawn), for which the call in assay [10], in [11], in [12], in assay [13], in [15] and in assay [16] was inactive. Also, the molecule was classed as inactive in assay [17], in assay [18], in assay [19] and in assay [20]. Moreover, the AC50 in [14] is 1.21 µM (active).
In the case of `C=C[Si](OCC)(OCC)OCC`, the call in [10], in assay [11], in assay [12], in assay [13], in assay [14] and in [15] was inactive. For the same molecule, the outcome in [16], in [17], in assay [18], in [19] and in assay [20] was inactive.
Turning to `C=CCOC(=O)CCC1CCCCC1`, the result in [10], in [11], in [12], in [13], in assay [14] and in [15] was inactive. The molecule was called inactive in [16], in assay [17], in assay [18], in [19] and in [20].
For the molecule `OCCOCCOCCOCCO`, the half-maximal activity concentration (AC50) in assay [7] was 0.342 nM (active); in assay [8], 1.71 nM (active). The result in [9] was inactive.
Turning to `OC[C@H]1O[C@H](O[C@]2(CCl)O[C@H](CCl)[C@@H](O)[C@@H]2O)[C@H](O)[C@@H](O)[C@H]1Cl`, the result in assay [10], in [11], in assay [12], in [13], in [14] and in [15] was inactive. Moreover, the molecule was called inactive in assay [16], in assay [17], in assay [18], in assay [19] and in [20].

The values above are taken from PubChem BioAssay (EPA / NIEHS).
